Compound activity (PubChem)
Sampled rows, rich in hits. Any-hit rate of the full collection: about 6.9%.
PLK1 PBD inh: PLK1 (human) polo-box domain binding inhibition; P53350; Plk1 PBD binding of FITC phosphopeptide, fluorescence polarization; Potency, µM, inactives show max response, negative = inhibition, hits mostly inhibitors; 2.8% of 360,000 active; AID 720504; further: series mostly up to about 57 µM; on the % scale 0 is the no-effect control and ±100 the full control effect; nearly all actives have a fitted effect of over 65% in size
BAZ2B block: blocks human BAZ2B | Q9UIF8 | AlphaScreen BAZ2B-H3K14Ac peptide displacement | 4.4% of 360,000 active | Potency, µM (highest dose often 114 µM), for inactives: top-dose activity change, negative = inhibition, actives largely listed as inhibitors; further: on the % scale 0 is the no-effect control and ±100 the full control effect; nearly all actives have a fitted effect of over 60% in size
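Compounds, titrated to a top concentration of 110 uM, were incubated 30 min at room temperature with preformed BAZ2B/acetyl-K14 H3 peptide complex (50 nM each). Proximity signal was measured by AlphaScreen after 20 min with beads.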
L3MBTL1 inh: L3MBTL1 (human) inhibition; Q9Y468; AlphaScreen L3MBTL1–H3K9me1 peptide binding; Potency, µM (series often up to 57.1 µM), inactives show at the highest dose activity, negative = inhibition, usual class: inhibitors; 0.66% of 230,000 active; AID 485360; further: on the % scale 0 is the no-effect control and ±100 the full control effect; nearly all actives have a fitted effect of over 60% in size
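L3MBTL1 (50 nM) pre-complexed 30 min with biotinylated H3(1-15)K9me1 peptide (75 nM), then compounds added for 30 min at room temperature; AlphaScreen streptavidin donor/nickel chelate acceptor beads (10 ug/mL final) read after 30 min dark incubation.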
JMJD2A Tudor: blocks the human JMJD2A Tudor domain; O75164; AlphaScreen JMJD2A-Tudor / H3K4me3 peptide binding; Potency, µM (titrated, usually from 114 µM), for the others: at the highest dose activity change, negative = inhibition, hits mostly inhibitors; 4.4% of 390,000 active; AID 504339; further: on the % scale 0 is the no-effect control and ±100 the full control effect; nearly all actives have a fitted effect of over 50% in size
VDR inhibitor: blocks the human vitamin D receptor. P11473. VDR-SRC2-3 peptide fluorescence polarization, 2 h. Potency, µM, inactives show max response, negative = inhibition, most hits filed as inhibitors. 0.93% of 400,000 active; further: on the % scale 0 is the no-effect control and ±100 the full control effect
Target sequence (P11473 whole entry, looked up): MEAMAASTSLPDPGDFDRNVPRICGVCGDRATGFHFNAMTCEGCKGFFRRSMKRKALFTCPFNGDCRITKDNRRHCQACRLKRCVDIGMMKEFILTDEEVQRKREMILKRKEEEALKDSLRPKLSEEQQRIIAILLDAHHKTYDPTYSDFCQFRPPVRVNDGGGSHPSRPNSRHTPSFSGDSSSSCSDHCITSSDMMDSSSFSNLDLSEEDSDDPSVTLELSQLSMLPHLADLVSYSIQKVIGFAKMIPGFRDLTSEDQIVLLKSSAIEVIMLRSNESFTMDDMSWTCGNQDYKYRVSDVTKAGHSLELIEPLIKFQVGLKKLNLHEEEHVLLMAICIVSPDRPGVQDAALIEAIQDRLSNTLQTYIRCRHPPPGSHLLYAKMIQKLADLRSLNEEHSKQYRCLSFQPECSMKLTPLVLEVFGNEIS
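Measured by FP: displacement of SRC2-3 coactivator peptide from VDR by library compounds, following a two-hour ambient incubation.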
HP1b chromo inh: inhibitors of HP1-beta chromodomain binding to methylated histone tails. P83916. AlphaScreen HP1-beta / biotin-H3K9me3 peptide binding. Potency, µM (series often up to 114 µM), for inactives: at the highest dose activity change, negative = inhibition, most hits filed as inhibitors. 0.56% of 390,000 active. AID 540317; further: nearly all actives have a fitted effect of over 70% in size
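AlphaScreen: HP1-beta (50 nM) preformed 30 min with biotin-H3(1-18)K9me3 peptide (50 nM) in PBS pH 7.4, 0.01% Tween-20. Compound added for 30 min at RT, then streptavidin donor/nickel chelate acceptor beads (10 ug/mL) for 30 min.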
* hit, by the source's call; ? = inconclusive; . = no result shown; [ ] = remark or other dose. The call rests on the fitted dose curve; in most records, active means well fitted curve in the direction sought with a large enough effect; inconclusive means small, poorly fitted or top-dose-only effect, or another doubt; inactive means no such curve, though single readings can be large; an effect the other way counts as inactive or inconclusive. Potency means the concentration at half of the fitted maximal effect.

SMILES	PLK1 PBD inh	BAZ2B block	L3MBTL1 inh	JMJD2A Tudor	VDR inhibitor	HP1b chromo inh
CCOC(=O)C(=O)Nc1sc(C(=O)N(CC)CC)c(C)c1C#N	-16%	-20%	1%	-23%	-9%	57%
COc1cccc(CN(C)C(=O)c2cccc(S(=O)(=O)N3CCN(Cc4ccccc4)CC3)c2)c1OC	-5%	?	-1%	-18%	1%	15%
CN1CCN(CCCNC(=O)c2cnn(-c3ccccc3)c2-n2cccc2)CC1	.	2%	.	-26%	-8%	5%
O=C(NC1CCCCCC1)C(=S)NCCc1ccccc1	11µM*	-11%	16%	19%	?	4%
CCn1nc(C)c(CNC(=O)c2cc(COc3cncc(Cl)c3)on2)c1C	24µM*	0%	.	?	?	22%
CCOC(=O)C(C)Sc1nc(N2CCOCC2)c2c(c1C#N)CC(C)(C)OC2 (stereo not drawn)	-6%	.	.	-5%	7%	11%
CCOc1ccccc1CN(CCc1ccc2c(c1)OCO2)Cc1cccc(OC)c1OC	.	50µM*	.	4.5µM*	5%	?
Nc1c(Br)cc2c([nH]c(=O)c3ccccc32)c1Br	-4%	.	.	?	-5%	-17%
Cc1ccc(SCc2cn3c(C)csc3n2)cc1	-11%	56µM*	.	-25%	-11%	16%
Cc1ccc(Nc2nc(N)nc(CN3CCN(Cc4ccc5c(c4)OCO5)CC3)n2)c(C)c1	-7%	56µM*	-11%	-33%[57.1 µM]	7%	?
O=Nc1nc2ncccn2c1-c1ccccc1	7.5µM*	.	.	?	?	-12%
Cc1ccc(SCc2cc(=O)c3c(=O)n(-c4ccccc4)[nH]c3[nH]2)cc1	-27%	28µM*	-90%	?	-4%	?
Cc1ccc2occ(CC(=O)Nc3ccc(Cl)c(C(F)(F)F)c3)c2c1	.	3%	.	36%	-12%	99%
CCN(CC)c1ccc(S(=O)(=O)N2CCOCC2)cc1NC(=O)CNCc1cccc(Cl)c1	-3%	.	.	50µM*	36%	?
C/C=C/c1ccc(OCCCCN(C)Cc2ccccc2)c(OC)c1	-4%	50µM*	-12%	18µM*	3%	?
Cc1c(C(=O)N2CCC(c3nc4ccccc4s3)CC2)oc2ccc(Cl)cc12	.	1%	.	-15%	13%	?
CN(C)c1ccc(N2C(=O)CSC2=S)cc1	-14%	40µM*	?	40µM*	89µM*	?
COc1ccc(-c2cnc(OC(C)(C)C)nc2OC(C)(C)C)cc1OC	2%	-5%	.	-4%	-12%	21%
COc1ccc(/C=N/n2c(-c3cccs3)n[nH]c2=S)cc1	-21%	-37%	-8%	45µM*	-12%	-17%
O=C(c1ccco1)N1CCN(C2CCCC2)CC1	-1%	-4%	5%	3.2µM*	-18%	?
COc1ccc(/C=N/N(C)C2=NCCN2)c(OC)c1OC	-6%	-3%	.	-3%	-2%	25%
COc1cccc(OC)c1OCCN(C)C	3%	35µM*	.	1µM*	10%	?
COc1cc(C)ccc1OCCCOc1cc(C)ccc1Cl	-3%	.	.	68%	-6%	107%
Cn1nnnc1Sc1ncnc2scc(-c3ccccc3Cl)c12	.	-4%	-2%	-21%	-6%	32%
Cc1ccc(CN(C(=O)c2ccc([N+](=O)[O-])cc2)C2CCS(=O)(=O)C2)o1 (stereo not drawn)	3.8µM*	-19%[57.1 µM]	.	?	?	4%
CCOCCCNC(=S)Nc1ccc(S(N)(=O)=O)cc1	4%	-24%	7%	-3%	5%	33%
O=C1CCCC2=C1C1(CCCC1)N=C(Nc1nc3cc4ccccc4cc3o1)N2	.	.	.	89µM*	.	.
Cc1ccc(C)c(S(=O)(=O)/N=C2\C=C(NS(=O)(=O)c3ccccc3)C(=O)c3ccccc32)c1	27µM*	10µM*	.	22µM*	-15%	?
OCCNCC(O)CN1c2ccccc2Sc2ccccc21 (stereo not drawn)	-10%	?	-8%	-34%	-11%	-13%
